We go through 40 compounds from PubChem BioAssay (NCI).

About 83,000 compounds went through this panel and 20% of them were active in at least one assay; those are over-represented in the sample as a whole.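 In brief: 96-well plates, 48 h treatment, single concentration, percent growth endpoint.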 Active and inactive are the calls of the source. The calls were made as follows: active = growth percent below 10; inactive = the rest.

In this assay the test system is HL-60(TB) leukemia. In words: NCI-60 one-dose screen, 48 h (100 = growth as untreated, 0 = no growth, -100 = all killed). Particulars: 10 µM unless noted.
Take `CCc1ccc(CCC(=O)Nc2ncc(Cc3ccc(Cl)cc3)s2)o1`: the growth was -39.6% (active).

Take `Cc1ccccc1N1C(c2ccccc2)=NNC12C=CC(=O)c1c(O)cccc12` (stereo not given): the growth is 70.2% (inactive). Turning to `Cn1nc(-c2ccccc2)c2c(-c3ccccc3)onc2c1=O`, the growth is 1.23% (active). In the case of `COC(=O)c1nc(-c2ccccc2)oc1S(=O)(=O)n1nc(-c2ccccc2)cc1N` it was 58.9% (inactive); in that of `CCN1CCN(C(=O)[C@@]2(C)CC[C@]3(C)CC[C@]4(C)C(=CC(=O)[C@@H]5[C@@]6(C)CC[C@H](OC7C[C@@H](O)[C@@H](O)C(C)O7)C(C)(C)[C@@H]6CC[C@]54C)[C@@H]3C2)CC1` (stereo not given in full), -57.2% (active); in that of `CCC1(C(C)C)NC(=O)NC1=O` (stereo not given), 100% (inactive).

For `COc1ccccc1N=Nc1c(O)ccc2cc(S(=O)(=O)O)ccc12`, the growth was 106% (inactive). Take `CNC(=O)c1cc(Oc2ccc3nc(NC(=O)NC(C)C)sc3c2)ccn1`: the growth was 47.8% (inactive). In the case of `CC(=O)Nc1ccccc1-c1n[nH]c(=O)[nH]c1=O` it was 109% (inactive).

Consider `Cc1cccc(NC(=O)CSc2nc3ccccc3[nH]2)c1`, for which the growth was 101% (inactive).

Regarding `COc1cc2nc(-c3ccc(C(F)(F)F)cc3)cc(OCCN3CCCCC3)c2cc1OC`, the growth is 58.6% (inactive). In the case of `COc1cc(NC(=O)CCSc2nc3ccc(Cl)cc3c(=O)n2Cc2ccccc2)cc(OC)c1OC`, the growth was 99.6% (inactive). With `COc1ccc(/C=C\c2cc(OC)c(OC)c(OC)c2)cc1OCC(=O)Nc1nc2ccccc2s1`, the growth is 18.7% (inactive).

On to `Cc1ccc(-c2onc3c(=O)[nH]nc(-c4ccccc4)c23)cc1`, for which the growth was -8.12% (active). `O=C(Oc1ccccc1)C(Br)C(Br)c1ccccc1` (stereo not given): the growth is 2.65% (active).

In the case of `O=C(NCCCCCCCNC(=O)OCc1ccc2c(Cl)cc(Cl)c(O)c2n1)OCc1ccc2c(Cl)cc(Cl)c(O)c2n1`, the growth is -45.9% (active). On to `Cc1c(N2CN3C[C@H](C)N4CN(c5c(C)n(C)n(-c6ccccc6)c5=O)CN5C[C@@H](C)N(C2)C3C54)c(=O)n(-c2ccccc2)n1C` (stereo not given in full), for which the growth was -14.5% (active).

For the compound `CCCCOC(=O)/C=C\C(=O)NC(N)=O`, the growth was 56.8% (inactive). Regarding `COC(=O)c1c2c(c(C)[n+]([O-])c1C)C(=O)C=C(NCc1ccccc1)C2=O`, the growth was -31.4% (active). Then `N#C/C(=C\c1ccc(-c2cccc(C(F)(F)F)c2)o1)c1ccccc1`, with 96.2% (inactive); and `CC(=O)NCC(=O)Nc1ccc(-c2nnc3ccccn23)nc1.CC(=O)NCC(=O)Nc1ccc(-c2nnc3ccccn23)nc1.[Pt+2]`, with 109% (inactive). Regarding `Fc1ccc(Oc2ccc(Nc3ncnc4onc(-c5ccccc5)c34)cc2)cc1`, the growth was 86.9% (inactive).

Regarding `O=C(N/N=C/C=C\c1ccccc1)C(=O)N/N=C/C=C/c1ccccc1`, the growth is 110% (inactive). Take `COc1cc(OC)c(NC(=O)c2cc3ccccc3cc2O)cc1Cl`: the growth is 22% (inactive). Consider `C#CCOc1ccc2ncnc(N3CCN(C(=O)CCl)CC3)c2c1`, for which the growth was 73.4% [8.25 µM] (inactive). For the compound `O=c1cc(C2NNC(=S)N2)c2ccc3ccccc3c2o1` (stereo not given), the growth is 102% (inactive). Then `O=C(/C=C/C12c3ccccc3C(c3ccccc31)C1C(=O)NC(=O)C12)c1ccco1` (stereo not given), with 8.34% (active). On to `CC(C)NCC(O)COc1ccc(CCOCC2CC2)cc1` (stereo not given), for which the growth is 92.8% (inactive). As for `O=S1(=O)c2ccccc2Oc2ccccc21`, the growth is 89.5% (inactive). Then `CCOC(=O)c1c(C)nc2c(c1N)/C(=C/c1ccc[nH]1)C(=O)N2Cc1ccc(C(F)(F)F)cc1`, with 96.7% (inactive); and `Cc1ccc(/C=C/C(=O)c2ccc(-n3cc(CN4CCN(c5cc6c(cc5F)c(=O)c(C(=O)O)cn6C5CC5)CC4)nn3)cc2)cc1`, with 98.8% (inactive). As for `COc1ccc(-c2cc(-c3ccc(OC)cc3)c3sc(=O)[nH]c3n2)cc1`, the growth was 84.7% (inactive). In the case of `Cc1ccc(NC(=O)N[C@@H](Cc2cc(F)cc(F)c2)C(=O)N[C@@H]2C(=O)N3CCC[C@H]3C(=O)N3CCCC[C@H]3C(=O)N[C@@H](C)C(=O)N3C[C@H](C)C[C@H]3C(=O)O[C@H]2C)cc1` it was 11.6% (inactive); in that of `CN1CCN(CCCOc2cccc3nc(Nc4ccc(F)c(F)c4)ccc23)CC1`, 38.8% (inactive); in that of `O=C(N/N=C/c1ccc(Cl)cc1)c1cc(-c2cc3ccccc3o2)nn1-c1ccccc1`, 117% (inactive). Then `CCCCCCCCCCCCNCCCc1ccccc1`, with 32.3% (inactive). Turning to `O=[N+]([O-])c1ccc2ncccc2c1Cl`, the growth was 11.6% (inactive). As for `O=c1[nH]nnc2c1ncn2C1OC(CO)C(O)C1O` (stereo not given), the growth was 25.2% (inactive). Regarding `CCOc1ccc(/C=C\C(=O)O)cc1`, the growth was 82.9% (inactive).

As for `COc1ccc(C(=O)C(C)Br)cc1OC` (stereo not given), the growth is 96.7% (inactive).
